# This is a sample that favours compounds with a hit; in the whole collection about 10% have one here.
# HEK293 tox: cytotoxic compounds in HEK 293 cells. HEK 293 viability, ATP luminescence (CellTiter-Glo), 48-72 h. Potency, µM (doses to about 115 µM), without a hit: top-dose activity change, negative = cytotoxicity, actives largely listed as inhibitors. 94,000 compounds, 6.6% hits; also: % is scaled to controls: 0 for no effect and ±100 for the full control effect; nearly all actives have a fitted effect of over 60% in size
#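 HEK 293 cells seeded at 250 cells/well were exposed to compound for 48 or 72 hr at 37 degree Celsius. Viability taken as ATP content by CellTiter-Glo luminescence.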
# hNpr1 antagonist: antagonists of human natriuretic peptide receptor Npr1 | P16066 | AID 1347048 | 76,000 compounds, 1.6% hits | HEK293 hNpr1 GloSensor cGMP, ANP-stimulated luminescence | Potency, µM (highest dose often 46.3 µM), without a hit: at the top dose activity change, negative = inhibition, usual class: inhibitors; calls by dose curve; also: % is scaled to controls: 0 for no effect and ±100 for the full control effect; nearly all actives have a fitted effect of over 60% in size
#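 HEK293 cells stably expressing human Npr1 and cGMP GloSensor pGS-40F, loaded 2 h with 2% GloSensor reagent, given compound 30 min at room temperature. Luminescence read before and 20 min after 0.1 nM hNppA.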
# GPT2 inhibitor: inhibitors of human GPT2 alanine aminotransferase; 100,000 compounds, 0.25% hits; Recombinant GPT2, coupled pyruvate oxidase/HRP Amplex Red fluorescence; Potency, µM (top dose mostly 57.7 µM), without a hit: at the top dose activity change, negative = inhibition, most hits filed as inhibitors; Q8TD30; also: % is scaled to controls: 0 for no effect and ±100 for the full control effect; nearly all actives have a fitted effect of over 60% in size
#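 Inhibition is scored from Amplex Red fluorescence generated when pyruvate oxidase and HRP act on pyruvate released by GPT2. Reactions contain 10ng/uL enzyme, 250uM a-KG and 2mM L-alanine and run 30 min at room temperature.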
# Luciferase inh: Photinus pyralis luciferase inhibition; purified P. pyralis luciferase, luminescence, biochemical; Potency, µM (doses to about 115 µM), most hits filed as inhibitors; 76,000 compounds, 2.5% hits; also: % is scaled to controls: 0 for no effect and ±100 for the full control effect; nearly all actives have a fitted effect of over 65% in size
#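 Inhibitors were tested against purified firefly luciferase in a biochemical, low-substrate format (both substrates at 10uM) and luminescence measured with a CCD imager.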
# 3T3 cytotox: cytotoxic compounds in NIH 3T3 cells | NIH 3T3 viability, CellTiter-Glo ATP luminescence, 48-72 h | Potency, µM (doses to about 96.7 µM), for inactives: at the top dose activity change, negative = cytotoxicity, most hits filed as inhibitors | 94,000 compounds, 4.3% hits; also: % is scaled to controls: 0 for no effect and ±100 for the full control effect; nearly all actives have a fitted effect of over 55% in size
#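 First NIH 3T3 cells are plated at 400 cells/well; next compound is pinned in; then plates incubate 48 or 72 hr at 37 °C; finally CellTiter-Glo is added and luminescence read after 10 min.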
# Npr1 antag conf: hNpr1 antagonism, confirmation assay; HEK293 hNpr1 cGMP GloSensor luminescence, ANP-stimulated; shares compounds with hNpr1 antagonist; AID 1347044; Potency, µM (titrated, usually from 57.6 µM), without a hit: top-dose activity change, negative = inhibition, hits mostly inhibitors; 1,400 compounds, 76% hits; calls by dose curve; also: nearly all actives have a fitted effect of over 70% in size
# Npr2 selectivity: selectivity test of Npr1 antagonists against human Npr2 | shares compounds with hNpr1 antagonist | HEK293 hNpr2 GloSensor cGMP luminescence, CNP-stimulated | Potency, µM (titrated, usually from 57.6 µM), for inactives: at the highest dose activity change, negative = inhibition, actives largely listed as inhibitors | 1,400 compounds, 67% hits | AID 1347046; calls by dose curve; also: nearly all actives have a fitted effect of over 70% in size
# FLuc inh counter: FLuc enzyme inhibition, Npr1 counter-screen; shares compounds with hNpr1 antagonist; purified FLuc enzyme, luminescence, Km substrate; Potency, µM (highest dose often 57.6 µM), for inactives: at the highest dose activity change, negative = inhibition, actives largely listed as inhibitors; 1,400 compounds, 0.7% hits; also: 0% is about no effect
# GloSensor cGMP: control cell line activity, Npr1 antagonist counter-screen; Potency, µM (series often up to 57.6 µM), for the others: at the top dose activity change, negative = inhibition, most hits filed as inhibitors; AID 1347051; HEK293 GloSensor cGMP, SNP-stimulated, luminescence; 1,400 compounds, 69% hits; shares compounds with hNpr1 antagonist; calls by dose curve; also: % is scaled to controls: 0 for no effect and ±100 for the full control effect; nearly all actives have a fitted effect of over 70% in size
# Starred values were filed as active, the others as inactive; i = inactive; ? = inconclusive; nt = not tested or not shown; [ ] = remark or other dose. Unless noted, calls follow the shape of the dose curve; as a rule, active = well fitted curve in the direction sought with a large enough effect; inconclusive = small, poorly fitted or top-dose-only effect, or another doubt; inactive = no such curve, though single readings can be large; an effect the other way counts as inactive or inconclusive. Potency is read from the fitted curve at half-maximal effect.
SMILES,HEK293 tox,hNpr1 antagonist,GPT2 inhibitor,Luciferase inh,3T3 cytotox,Npr1 antag conf,Npr2 selectivity,FLuc inh counter,GloSensor cGMP
COc1cc2c(cc1Oc1cccc(N(C)C)c1)NC(=O)C21CCN(Cc2ccccc2)CC1,28µM*,11µM*,5%,i,25µM*,17µM*,19µM*,-2%,9.7µM*
O=C(Cc1ccccc1)N1Cc2ccccc2CC2(CCCN2Cc2ccncc2)C1 (centres undefined),?,nt,-2%,nt,-18%,nt,nt,nt,nt
O=C(Cc1ccc(Cl)cc1)N1Cc2ccccc2CC2(CCCN2CC2CCNC2)C1 (centres undefined),28µM*,nt,i,nt,16µM*,22µM*,6.1µM*,1%,-1%
COc1c(C)cnc(CN2CCC3(C2)C(=O)N(C)C(=O)N3C)c1C (centres undefined),-14%,nt,i,nt,-22%,nt,nt,nt,nt
COc1ccc(CN2CCC3(CC2)C(=O)Nc2ccccc23)cc1,-26%,nt,-8%,nt,-4%,nt,nt,nt,nt
Cc1cc(CN2CCC3(CC2)C(=O)Nc2ccccc23)no1,-5%[172 µM],nt,-27%[88.5 µM],nt,-9%[138 µM],nt,nt,nt,nt
COc1cc2c(cc1Oc1cccc(N(C)C)c1)NC(=O)C21CCN(Cc2cccc(O)c2)CC1,25µM*,11µM*,1%,i,?,19µM*,22µM*,-3%,17µM*

# Bioassay records from PubChem BioAssay.
